This is an account of results in PubChem BioAssay (NCI).

Molecules are shown by their SMILES. About 79,000 compounds went through this panel and 15% of them were active in at least one assay; those are over-represented in the sample as a whole. Values without a mark were called inactive. Calls of active or inactive are those of the source. Rule as the data show it: active = growth inhibition above about 70%; inactive = the rest.

A short description of the first experiment: NCI Yeast Anticancer Drug Screen. Data for the bub3 strain (AID 167). Conditions: S. cerevisiae bub3 mutant strain, at 50.0 µM, stronger effect = higher value. In short, it runs like this: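 Compounds were applied to a genetically altered yeast strain carrying a cell-cycle control defect. Growth inhibition was scored against vehicle-treated controls.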
Consider `COC1OC(COS(=O)(=O)c2ccc(C)cc2)C2OC(C)(C)OC2C1OS(=O)(=O)c1ccc(C)cc1` (stereo unspecified), for which the growth inhibition is 3.85%.

For the compound `c1ccc(-c2cc3c4ccccc4ccn3c2)cc1`, the growth inhibition is -2.95%. On the same count and under the same terms, for `NC(=O)N/N=C/c1cccc(O)c1O` the value was -2.9%. Same read-out and setting: for `N#Cc1cc([N+](=O)[O-])ccc1NC(=O)C(=O)C(C(=O)c1ccc2ccccc2c1)C1OCc2ccccc21` (stereo unspecified) the value was -8.5%; for `CCCCCCCCCCCCCCCCCCC(CO)CO`, -10.2%; for `C/C=C/C(=O)NN`, -2.9%. The same measure, in the same setting: the figure for `COc1cc(C(=O)NN(C)C)cc(OC)c1OC` is -7.95%; for `N#CCCOC(=O)Nc1ccccc1` it is -8.3%. `CC1OC(n2ccc3ccc([N+](=O)[O-])cc32)C(O)C(O)C1O` (stereo unspecified): the growth inhibition was -27.8%. The same measure, in the same setting: for `COC(=O)NCc1nc2cc3c[nH][nH]c3cc2n1` the value was 11.6%; for `C[S+]1Cc2nc3ccccc3n2C1c1c(F)cccc1F` (stereo unspecified), -14.7%. Same read-out and setting: the figure for `C=CC1C(C(=O)Nc2ccccc2)CN1C` (stereo unspecified) is 10.9%; for `COc1ccc(CN2CCCN(Cc3ccc(OC)cc3OC)C2c2cc(OC)ccc2OC)c(OC)c1` it is -1.85%; for `CCCCCCCCOC(=O)Nc1cccc2ccccc12` it is -4.35%. Regarding `Nc1nc(O)c(N)c(=O)[nH]1`, the growth inhibition is -4.05%.

For `c1ccn2cncc2c1`, the growth inhibition was 20.7%. Still for that read-out and setting: for `Cc1cc(N(CCC#N)CCC#N)ccc1C=Nc1ccc(C(=O)NN2C(=O)/C(=C/c3ccc(N(CCC#N)CCC#N)cc3)N=C2c2cc([N+](=O)[O-])ccc2Cl)cc1` the value was 4.7%. Same read-out and setting: the figure for `CC1(C)N=C(C(N)=O)c2[nH]cnc2N1` is 11.3%; for `COc1cc(OC)c(OC)cc1/C=N/N=C(\N)NO` it is -13.1%.

On to `CC1=CC(C(O)C(C)C)C(C)(Cc2ccc(C)cn2)NC1c1ccccc1` (stereo unspecified), for which the growth inhibition is -2.05%. The same measure, in the same setting: the figure for `CCN(CC)Cc1cc(OC)c(OC)c(OC)c1` is 7%; for `Cc1cc(=O)[nH]c(Nc2nc3ccccc3[nH]2)n1` it is -1.4%; for `Oc1ccc(-c2csc(NNC3=NC/C(=C/c4ccc5c(c4)OCO5)S3)n2)cc1O` it is 21.1%.

A further experiment in a line: NCI Yeast Anticancer Drug Screen. Data for the mlh1 rad18 strain (AID 175). Particulars: S. cerevisiae mlh1 rad18 strain growth inhibition; at 50.0 µM; stronger effect = higher value. Summed up: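 Cells of a genetically altered yeast strain, deficient in DNA damage repair, were treated with compound. Their growth was then compared with that of vehicle-treated cultures to give inhibition.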
As to `CN=c1ncc2nc(-c3ccccc3)c(-c3ccccc3)n(C)c-2n1`, the growth inhibition is -24.4%. Still for that read-out and setting: the figure for `O=C(O)/C=C/c1ccccc1Br` is -17.4%. The same measure, in the same setting: the figure for `CCCc1cccc[n+]1CC(=O)c1ccccc1` is -1.65%; for `CCCCCCCCCCCCCCCCOc1ccccn1` it is -6.9%.

For `Cn1c2c(c3ccccc31)CCN(CCCCN1CCc3c(n(C)c4ccccc34)C1=O)C2`, the growth inhibition is -12.8%. On the same count and under the same terms, the figure for `CC[C@@H]1CN(C)[C@H]2Cc3c([nH]c4ccccc34)C(=O)C[C@H]1C2C(=O)OC` (stereo partly specified) is 18.7%. Consider `O=C(O)c1ccccc1/C=N\N(CCO)C1=NCCN1`, for which the growth inhibition is 19%. Still for that read-out and setting: the figure for `COC(=O)C1=C(C)C(=O)[C@]23C(CCCC[C@H]12)C(=O)[C@H](C(=O)OC)C3C` (stereo partly specified) is 16.1%.

For the compound `N#CCCSc1nnc(N)s1`, the growth inhibition is -14.8%. On the same count and under the same terms, for `CCC1(O)c2ccccc2CCC1C` (stereo unspecified) the value was -19.9%; for `O=S(=O)(c1ccccc1)c1ccccc1Br`, 35%; for `CC1=NCCN1CCN`, 23.6%.

With `Clc1cc2nnn(C3CCCCO3)c2cc1Cl` (stereo unspecified), the growth inhibition was 14.4%. On to `N#C/C(=N\NC(=O)c1ccccc1Cl)c1ccccc1Cl`, for which the growth inhibition was 77.8% (active). The same measure, in the same setting: for `O=C1C2=Cc3ccccc3OC2(O)Oc2ccc(O)cc21` (stereo unspecified) the value was -33.5%; for `CCc1ccc([OH2+])c(C(=O)[O-])c1.CCc1ccc([OH2+])c(C(=O)[O-])c1.CCc1ccc([OH2+])c(C(=O)[O-])c1.CCc1ccc([OH2+])c(C(=O)[O-])c1.[Cu+2].[Cu+2]`, 20.9%; for `CCN(c1ccccc1)S(=O)(=O)c1ccc(Oc2ccccc2)c(N)c1`, -10.8%.

Take `COC1OC(COS(=O)(=O)c2ccc(C)cc2)C2OC(C)(C)OC2C1OS(=O)(=O)c1ccc(C)cc1` (stereo unspecified): the growth inhibition is 7.1%.

In the case of `c1ccc(-c2cc3c4ccccc4ccn3c2)cc1`, the growth inhibition is -5.95%. For the compound `NC(=O)N/N=C/c1cccc(O)c1O`, the growth inhibition was 5.75%.

`N#Cc1cc([N+](=O)[O-])ccc1NC(=O)C(=O)C(C(=O)c1ccc2ccccc2c1)C1OCc2ccccc21` (stereo unspecified): the growth inhibition is -9.95%. Turning to `CCCCCCCCCCCCCCCCCCC(CO)CO`, the growth inhibition is 1.8%. The same measure, in the same setting: for `C/C=C/C(=O)NN` the value was 25.8%.
